Assay results: PubChem BioAssay AID652154 (Broad Institute, 2013)
In all, about 360,000 compounds went through this assay and about 4,200 (1.2%) were called active.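 Rule for the calls: active = mean replicate inhibition at least 60% with every replicate also reaching 60%; inconclusive = only one of the two criteria is met; inactive = mean below 60% and not all replicates reaching 60%.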 The list comes from a sample in which actives are over-represented; it also holds similar structures and randomly drawn compounds.

experiment: inhibitors of PAX8-driven TPO luciferase reporter, primary screen, RMG-I cells, single concentration (AID 652154); settings: SteadyGlo, 24 h, at 12.6 µM, stronger effect = higher value;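 note: luciferase light reporting Pax8 driven TPO promoter activity; plate controls were median of neutral control wells for no effect and mitoxantrone controls for full effect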

Structure (SMILES)	inhibition
CC(=O)Nc1ccc(C=CC(=O)c2ccc([N+](=O)[O-])cc2)cc1	15.2% (inactive)
CC(C)NC(=O)N[C@H]1CC[C@@H](CC(=O)NCc2ccc(Oc3ccccc3)cc2)O[C@@H]1CO	-20.9% (inactive)
COc1cccc(S(=O)(=O)N2CCCCN3[C@H](C2)[C@H](c2ccc(C#CC(C)C)cc2)[C@@H]3CO)c1	69.8% (active)
Cc1ccc2nc(-c3ccc(Br)cc3)cn2c1	92.9% (active)
C[C@H](CO)N1C[C@H](C)[C@H](CN(C)C(=O)CCN(C)C)OCc2ccccc2-c2c(n(C)c3ccccc23)C1=O	-16% (inactive)
CN1C(=O)c2cc(NC(=O)c3ccc(F)cc3)ccc2OC[C@H]2O[C@H](CC(=O)N3CCOCC3)CC[C@@H]21	-0.681% (inactive)
C[C@@H]1CCCCO[C@@H](CN(C)Cc2ccccc2)[C@H](C)CN([C@H](C)CO)C(=O)c2cc(NS(=O)(=O)c3cccs3)ccc2O1	6.46% (inactive)
COc1ccccc1-c1ccc2c(c1)O[C@H](CN(C)C(=O)c1cccnc1)[C@@H](C)CN([C@H](C)CO)S2(=O)=O	15% (inactive)
CC=Cc1ccc2n(c1=O)C[C@@H]1[C@@H](CO)[C@H](C(=O)NCC(F)(F)F)N(CCc3ccccc3)[C@H]21 (mixture of isomers)	5.7% (inactive)
O=C(C[C@@H]1C[C@@H]2c3cc(NC(=O)NC4CCCC4)ccc3O[C@@H]2[C@H](CO)O1)NCC(F)(F)F	-19.4% (inactive)
COc1ccc(OC)c(C2C3=C(N=c4s/c(=C\c5cccc(O)c5)c(=O)n42)c2ccccc2CC3)c1 (stereo not drawn)	64.2% (active)
COc1ccc(C[C@@H]2CCc3cnnn3COC[C@H](c3ccccc3)NC2=O)cc1	1.19% (inactive)
C[C@@H]1CCCCO[C@H](CN(C)C(=O)Nc2ccccc2)[C@H](C)CN([C@H](C)CO)C(=O)c2cc(NC(=O)Nc3ccccc3)ccc2O1	10.5% (inactive)
C[C@@H]1CN([C@H](C)CO)C(=O)c2cc(N(C)C)ccc2O[C@@H](C)CCCCO[C@@H]1CN(C)C(=O)CCCN(C)C	-0.0835% (inactive)
Cc1ccc(S(=O)(=O)Nc2ccc3c(c2)C(=O)N([C@@H](C)CO)C[C@@H](C)[C@H](CN(C)CC2CC2)O3)cc1	-3.68% (inactive)
COc1ccc(S(=O)(=O)Nc2ccc3c(c2)C(=O)N([C@@H](C)CO)C[C@H](C)[C@H](CN(C)S(=O)(=O)c2ccc(F)cc2)OCCCC[C@@H](C)O3)cc1	34% (inactive)
COc1cc(OC)cc(C(=O)NCCSCc2ccco2)c1	3.2% (inactive)
COc1cccc(C(=O)Nc2nc3ccc(S(C)(=O)=O)cc3s2)c1	80.8% (active)
C[C@@H]1CN([C@@H](C)CO)C(=O)c2cc(NC(=O)NC3CCCCC3)ccc2O[C@@H](C)CCCCO[C@H]1CN(C)Cc1ccccc1	-10.1% (inactive)
O=C(CN1CCOCC1)N1CCCCN2[C@H](C1)[C@H](c1ccc(-c3ccccc3F)cc1)[C@@H]2CO	0.84% (inactive)
O=C(C1CCOCC1)N1CC(=O)N2[C@H](CO)[C@H](c3ccc(C#Cc4cccc(F)c4)cc3)[C@H]2C1	-14.5% (inactive)
COc1ccnc(Oc2ccccc2)n1	-3.33% (inactive)
C[C@@H]1CN([C@H](C)CO)C(=O)Cc2cc(NC(=O)CCN3CCOCC3)ccc2O[C@H]1CN(C)Cc1ccncc1	-2.37% (inactive)
CN(C(=O)CSc1nnc(C2CC2)n1C)C1CCCc2ccccc21 (stereo not drawn)	8.2% (inactive)
CN(c1ccccc1)S(=O)(=O)c1cc(C(=O)OCC(=O)N2CCN(C(=O)c3ccco3)CC2)ccc1Cl	80.9% (active)
Cc1ccc(C)c(Cn2nnc3c(=O)[nH]c(C(=O)Nc4ccc(F)cc4)nc32)c1	-3.4% (inactive)
C[C@H]1CCCCO[C@H](CN(C)Cc2ccccc2)[C@@H](C)CN([C@@H](C)CO)C(=O)c2cc(NC(=O)NC3CCCCC3)ccc2O1	5.95% (inactive)
C[C@@H]1CN([C@H](C)CO)C(=O)c2cc(NS(=O)(=O)c3cn(C)cn3)ccc2O[C@H]1CN(C)S(=O)(=O)c1ccc(Cl)cc1	1.32% (inactive)
